PubChem BioAssay (Tox21)
“And” between values parts separate entries of the source, which are not always exact repeats. Identical values can stand only once. Records with an inconclusive call do not appear. The source made the active and inactive calls. Calls come from the whole dose curve; as a rule, active = well fitted curve in the direction sought with a large enough effect in the repeat runs; inconclusive = weak or mixed curves; inactive = no such curve, though single readings can be large; an effect the other way counts as inactive or inconclusive.

Tests used:
[1] = A CellTox Green Cytotoxicity Assay to monitor cytotoxicity in HEK293 cells - 40 hour (AID 1224871); note: nearly all actives have a fitted effect of over 45% in size; note: potency is the fitted concentration of half-maximal effect
Summary of the method: (§1)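 HEK293 cells, 600/well, were preincubated 5 hours and then exposed to compounds at 37 C for up to 40 hours. A cell-impermeant cyanine dye staining dead-cell DNA was read by fluorescence at 0, 8, 16, 24, 32 and 40 h time points.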

[2] = qHTS RealTime-Glo MT Cell Viability Assay in HEK293 cells - 16 hour (AID 1224872); note: nearly all actives have a fitted effect of over 50% in size; note: potency is the fitted concentration of half-maximal effect
Summary of the method: (§2)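 Tox21 10K qHTS, HEK293, 600 cells/well, RealTime-Glo reagent co-dispensed with cells; 5 h preincubation, compound by pintool, 37 C, luminescence at 0–40 h.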

[3] = qHTS RealTime-Glo MT Cell Viability Assay in HepG2 cells - 8 hour (AID 1224873); note: nearly all actives have a fitted effect of over 55% in size; note: potency is the fitted concentration of half-maximal effect
Summary of the method: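 HepG2 cells mixed with RealTime-Glo MT reagents (NanoLuc plus cell-permeant prosubstrate) were seeded at 600 cells/well, incubated 5 h at 37 C/5% CO2, then pinned with compounds in DMSO; nonlytic luminescence tracked viability during 40 h treatment.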

[4] = qHTS RealTime-Glo MT Cell Viability Assay in HEK293 cells - 40 hour (AID 1224874); conditions: RealTime-Glo luminescence; max response: active compounds read low; note: nearly all actives have a fitted effect of over 50% in size; note: potency is the fitted concentration of half-maximal effect
Summary of the method: (§3)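 600 cells/well were plated with the nonlytic NanoLuc/prosubstrate reagent, pre-incubated 5 h, then given 23 nL of compound in DMSO. Incubation at 37 C for 40 h, with luminescence from viable-cell-reduced substrate read repeatedly from 0 h.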

[5] = A CellTox Green Cytotoxicity Assay to monitor cytotoxicity in HEK293 cells - 24 hour (AID 1224875); note: nearly all actives have a fitted effect of over 45% in size; note: potency is the fitted concentration of half-maximal effect
Summary of the method: as §1

[6] = A CellTox Green Cytotoxicity Assay to monitor cytotoxicity in HepG2 cells - 16 hour (AID 1224876); note: nearly all actives have a fitted effect of over 45% in size; note: potency is the fitted concentration of half-maximal effect
Summary of the method: (§4)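 HepG2 cells, 600/well, preincubated 5 h with CellTox Green dye, then exposed to Tox21 compounds in DMSO at 37 C for up to 40 h. Dead-cell DNA fluorescence read at the indicated time point.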

[7] = A CellTox Green Cytotoxicity Assay to monitor cytotoxicity in HepG2 cells - 24 hour (AID 1224878); note: nearly all actives have a fitted effect of over 45% in size; note: potency is the fitted concentration of half-maximal effect
Summary of the method: as §4

[8] = A CellTox Green Cytotoxicity Assay to monitor cytotoxicity in HepG2 cells - 40 hour (AID 1224879); note: nearly all actives have a fitted effect of over 40% in size; note: potency is the fitted concentration of half-maximal effect
Summary of the method: as §4

[9] = qHTS RealTime-Glo MT Cell Viability Assay in HEK293 cells - 0 hour (AID 1224880)
Summary of the method: as §3

[10] = A CellTox Green Cytotoxicity Assay to monitor cytotoxicity in HEK293 cells - 32 hour (AID 1224881); note: nearly all actives have a fitted effect of over 40% in size; note: potency is the fitted concentration of half-maximal effect
Summary of the method: as §1

[11] = A CellTox Green Cytotoxicity Assay to monitor cytotoxicity in HepG2 cells - 0 hour (AID 1224882); note: nearly all actives have a fitted effect of over 35% in size
Summary of the method: as §4

[12] = A CellTox Green Cytotoxicity Assay to monitor cytotoxicity in HepG2 cells - 32 hour (AID 1224883); note: nearly all actives have a fitted effect of over 50% in size; note: potency is the fitted concentration of half-maximal effect
Summary of the method: as §4

[13] = A CellTox Green Cytotoxicity Assay to monitor cytotoxicity in HEK293 cells - 8 hour (AID 1224884); note: nearly all actives have a fitted effect of over 35% in size; note: potency is the fitted concentration of half-maximal effect
Summary of the method: as §1

[14] = qHTS RealTime-Glo MT Cell Viability Assay in HepG2 cells - 16 hour (AID 1224885); note: nearly all actives have a fitted effect of over 50% in size; note: potency is the fitted concentration of half-maximal effect
Summary of the method: (§5)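 Cells + NanoLuc/prosubstrate dispensed (600 cells/well) → 5 h at 37 C/5% CO2 → compounds in DMSO transferred → 40 h incubation at 37 C, luminescence read at 0, 8, 16, 24, 32, 40 h.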

[15] = qHTS RealTime-Glo MT Cell Viability Assay in HEK293 cells - 24 hour (AID 1224886); note: nearly all actives have a fitted effect of over 50% in size; note: potency is the fitted concentration of half-maximal effect
Summary of the method: as §2

[16] = qHTS RealTime-Glo MT Cell Viability Assay in HEK293 cells - 8 hour (AID 1224887); note: nearly all actives have a fitted effect of over 50% in size; note: potency is the fitted concentration of half-maximal effect
Summary of the method: as §3

[17] = A CellTox Green Cytotoxicity Assay to monitor cytotoxicity in HEK293 cells - 16 hour (AID 1224888); note: nearly all actives have a fitted effect of over 35% in size; note: potency is the fitted concentration of half-maximal effect
Summary of the method: as §1

[18] = qHTS RealTime-Glo MT Cell Viability Assay in HepG2 cells - 0 hour (AID 1224889); note: nearly all actives have a fitted effect of over 50% in size
Summary of the method: as §5

[19] = A CellTox Green Cytotoxicity Assay to monitor cytotoxicity in HepG2 cells - 8 hour (AID 1224890); note: nearly all actives have a fitted effect of over 45% in size; note: potency is the fitted concentration of half-maximal effect
Summary of the method: as §4

[20] = qHTS RealTime-Glo MT Cell Viability Assay in HepG2 cells - 32 hour (AID 1224877); note: nearly all actives have a fitted effect of over 55% in size; note: potency is the fitted concentration of half-maximal effect
Summary of the method: as §5
% is set by controls: 0 for no effect and ±100 for the full control effect.

CCCCON=O
inactive: Potency [1] | Potency [2] | Potency [3] | max response [4] 4.44% | Potency [5] | Potency [6] | Potency [7] | Potency [8] | Potency [9] | Potency [10] | Potency [11] | Potency [12] | Potency [13] | Potency [14] | Potency [15] | Potency [16] | Potency [17] | Potency [18] | Potency [19]

O=S(=O)(O)F
inactive: Potency [1] | Potency [2] | Potency [3] | max response [4] 6.96% | Potency [5] | Potency [6] | Potency [20] | Potency [7] | Potency [8] | Potency [10] | Potency [11] | Potency [12] | Potency [14] | Potency [15] | Potency [16] | Potency [17] | Potency [18]

ClSC(Cl)(Cl)Cl
inactive: Potency [1] | Potency [2] | Potency [3] | max response [4] 0.633% | Potency [5] | Potency [6] | Potency [20] | Potency [7] | Potency [8] | Potency [10] | Potency [11] | Potency [12] | Potency [13] | Potency [14] | Potency [15] | Potency [16] | Potency [17] | Potency [18] | Potency [19]

CC(=O)[O-].CC(=O)[O-].O.O.[Zn+2]
inactive: Potency [1] | Potency [2] | Potency [3] | max response [4] -2.4% | Potency [5] | Potency [6] | Potency [20] | Potency [7] | Potency [9] | Potency [10] | Potency [11] | Potency [12] | Potency [13] | Potency [14] | Potency [15] | Potency [16] | Potency [17] | Potency [18] | Potency [19]

ClC1=C(Cl)[C@]2(Cl)[C@H]3[C@H]([C@@H]4C=C[C@H]3C4)[C@@]1(Cl)C2(Cl)Cl
inactive: Potency [9] | Potency [11] | Potency [18]
active: Potency [1] 54.9 µM and 49 µM | Potency [2] 43.6 µM and 38.9 µM | Potency [3] 49000 nM | Potency [4] 48.9 µM and 43.6 µM | Potency [5] 48.9 µM and 49 µM | Potency [6] 54900 nM | Potency [7] 54900 nM | Potency [8] 54900 nM | Potency [10] 54.9 µM and 49 µM | Potency [12] 54900 nM | Potency [13] 54900 nM | Potency [14] 49000 nM | Potency [15] 43600 nM | Potency [16] 43.6 µM and 38.9 µM | Potency [17] 54.9 µM and 49 µM | Potency [19] 54900 nM

C[N+]1(C)[C@@H]2CC[C@H]1CC(OC(=O)C(CO)c1ccccc1)C2 (stereo not given in full)
inactive: Potency [1] | Potency [2] | Potency [3] | max response [4] 8.28% | Potency [5] | Potency [6] | Potency [7] | Potency [8] | Potency [9] | Potency [10] | Potency [11] | Potency [12] | Potency [13] | Potency [14] | Potency [16] | Potency [17] | Potency [18] | Potency [19]

C=CC(=O)[O][Sn]([CH2]CCC)([CH2]CCC)[CH2]CCC
inactive: Potency [11] | Potency [18]
active: Potency [1] 871 nM | Potency [2] 549 nM | Potency [3] 977 nM | Potency [4] 389 nM | Potency [5] 7.76 µM | Potency [6] 616 nM | Potency [20] 389 nM | Potency [7] 692 nM | Potency [8] 549 nM | Potency [10] 3.47 µM | Potency [12] 692 nM | Potency [13] 21900 nM | Potency [14] 549 nM | Potency [15] 436 nM | Potency [16] 871 nM | Potency [17] 24.5 µM | Potency [19] 977 nM
